# In publication PMC5540273 (PLoS ONE, 2017):
# Read-outs that look alike come from different tables or passages of the source.
# Experiments:
# FGFR4 = conditions: concentration: 1 μM, replicates: in singlicate; n = 1
# FGR = conditions: concentration: 1 μM, replicates: in singlicate; n = 1
# FLT1 = conditions: concentration: 1 μM, replicates: in singlicate; n = 1
# FLT3-autoinhibited = conditions: concentration: 1 μM, replicates: in singlicate; n = 1
# FLT3 = conditions: concentration: 1 μM, replicates: in singlicate; n = 1
# FLT4 = conditions: concentration: 1 μM, replicates: in singlicate; n = 1
# FRK = conditions: concentration: 1 μM, replicates: in singlicate; n = 1
# FYN = conditions: concentration: 1 μM, replicates: in singlicate; n = 1
# GAK = conditions: concentration: 1 μM, replicates: in singlicate; n = 1
# GCN2(Kin.Dom.2,S808G) = tested on: T1, GCN2(Kin.Dom.2,S808G); conditions: concentration: 1 μM, replicates: in singlicate; n = 1
# T1 construct: gene EIF2AK4
# GRK1 = conditions: concentration: 1 μM, replicates: in singlicate; n = 1
# GRK2 = tested on: T2, GRK2; conditions: concentration: 1 μM, replicates: in singlicate; n = 1
# T2 construct: gene ADRBK1
# GRK3 = tested on: T3, GRK3; conditions: concentration: 1 μM, replicates: in singlicate; n = 1
# T3 construct: gene ADRBK2
# GRK4 = conditions: concentration: 1 μM, replicates: in singlicate; n = 1
# GRK7 = conditions: concentration: 1 μM, replicates: in singlicate; n = 1
# GSK3A = conditions: concentration: 1 μM, replicates: in singlicate; n = 1
# GSK3B = conditions: n = 1
# HASPIN = tested on: T4, HASPIN; conditions: concentration: 1 μM, replicates: in singlicate; n = 1
# T4 construct: gene GSG2
# HCK = conditions: concentration: 1 μM, replicates: in singlicate; n = 1
# HIPK1 = conditions: concentration: 1 μM, replicates: in singlicate; n = 1
# [1] = concentration: 1 μM, replicates: in singlicate
# 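Also: KINOMEscan kinase panel screen.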
structure (smiles),measurement,setting,value
CC(C)N1CCC(n2cnc(-c3ccc(F)cc3)c2-c2ccnc(N)n2)CC1 [SB-223132],%Inh,FGFR4,0%
same,%Inh,FGR,16%
same,%Inh,FLT1,0%
same,%Inh,FLT3-autoinhibited,0%
same,%Inh,FLT3,0%
same,%Inh,FLT4,0%
same,%Inh,FRK,1%
same,%Inh,FYN,0%
same,%Inh,GAK,2%
same,%Inh,"GCN2(Kin.Dom.2,S808G)",0%
same,%Inh,GRK1,0%
same,%Inh,GRK2,0%
same,%Inh,GRK3,0%
same,%Inh,GRK4,4%
same,%Inh,GRK7,0%
same,%Inh,GSK3A,17%
same,%Inh,GSK3B; [1],0%
same,%Inh,HASPIN,12%
same,%Inh,HCK,0%
same,%Inh,HIPK1,30%
CC(C)(C)OC(=O)NC1CCCN(c2cc(-c3ccc4c(N)n[nH]c4c3)nc(N)n2)C1 (stereo not drawn) [GSK2286096],%Inh,FGFR4,14%
same,%Inh,FGR,4%
same,%Inh,FLT1,9%
same,%Inh,FLT3-autoinhibited,0%
same,%Inh,FLT3,0%
same,%Inh,FLT4,0%
same,%Inh,FRK,2%
same,%Inh,FYN,26%
same,%Inh,GAK,42%
same,%Inh,"GCN2(Kin.Dom.2,S808G)",0%
same,%Inh,GRK1,0%
same,%Inh,GRK2,0%
same,%Inh,GRK3,0%
same,%Inh,GRK4,0%
same,%Inh,GRK7,0%
same,%Inh,GSK3A,0%
same,%Inh,GSK3B; [1],11%
same,%Inh,HASPIN,1%
same,%Inh,HCK,0%
same,%Inh,HIPK1,0%
Clc1ccc(-c2cc(-c3c[nH]nc3-c3ccccn3)ccn2)cc1 [GW681251],%Inh,FGFR4,13%
same,%Inh,FGR,11%
same,%Inh,FLT1,20%
same,%Inh,FLT3-autoinhibited,0%
same,%Inh,FLT3,0%
same,%Inh,FLT4,0%
same,%Inh,FRK,0%
same,%Inh,FYN,10%
same,%Inh,GAK,74%
same,%Inh,"GCN2(Kin.Dom.2,S808G)",7%
same,%Inh,GRK1,43%
same,%Inh,GRK2,0%
same,%Inh,GRK3,11%
same,%Inh,GRK4,0%
same,%Inh,GRK7,0%
same,%Inh,GSK3A,7%
same,%Inh,GSK3B; [1],32%
same,%Inh,HASPIN,0%
same,%Inh,HCK,0%
same,%Inh,HIPK1,7%
Clc1cc(Nc2ncnc3cc[nH]c23)ccc1OCc1ccccn1,%Inh,FGFR4,4%
same,%Inh,FGR,24%
same,%Inh,FLT1,0%
same,%Inh,FLT3-autoinhibited,5%
same,%Inh,FLT3,7%
same,%Inh,FLT4,0%
same,%Inh,FRK,15%
same,%Inh,FYN,0%
same,%Inh,GAK,3%
same,%Inh,"GCN2(Kin.Dom.2,S808G)",0%
same,%Inh,GRK1,15%
same,%Inh,GRK2,0%
same,%Inh,GRK3,9%
same,%Inh,GRK4,25%
same,%Inh,GRK7,14%
same,%Inh,GSK3A,6%
same,%Inh,GSK3B; [1],7%
same,%Inh,HASPIN,0%
same,%Inh,HCK,41%
same,%Inh,HIPK1,28%
C[C@@H]1CCN(C(=O)CO)C[C@@H]1N(C)c1ncnc2[nH]ccc12,%Inh,FGFR4,0%
same,%Inh,FGR,0%
same,%Inh,FLT1,0%
same,%Inh,FLT3-autoinhibited,0%
same,%Inh,FLT3,0%
same,%Inh,FLT4,0%
same,%Inh,FRK,3%
same,%Inh,FYN,0%
same,%Inh,GAK,0%
same,%Inh,"GCN2(Kin.Dom.2,S808G)",7%
same,%Inh,GRK1,16%
same,%Inh,GRK2,17%
same,%Inh,GRK3,22%
same,%Inh,GRK4,0%
same,%Inh,GRK7,25%
same,%Inh,GSK3A,0%
same,%Inh,GSK3B; [1],0%
same,%Inh,HASPIN,8%
same,%Inh,HCK,25%
same,%Inh,HIPK1,15%
Nc1nccc2scc(-c3ccc4c(c3)CCN4C(=O)Cc3cc(F)ccc3F)c12 [GSK2587663],%Inh,FGFR4,7%
same,%Inh,FGR,40%
same,%Inh,FLT1,37%
same,%Inh,FLT3-autoinhibited,0%
same,%Inh,FLT3,0%
same,%Inh,FLT4,0%
same,%Inh,FRK,11%
same,%Inh,FYN,12%
same,%Inh,GAK,0%
same,%Inh,"GCN2(Kin.Dom.2,S808G)",13%
same,%Inh,GRK1,0%
same,%Inh,GRK2,0%
same,%Inh,GRK3,40%
same,%Inh,GRK4,0%
same,%Inh,GRK7,0%
same,%Inh,GSK3A,17%
same,%Inh,GSK3B; [1],1%
same,%Inh,HASPIN,0%
same,%Inh,HCK,0%
same,%Inh,HIPK1,0%
Nc1n[nH]c2nnc(-c3ccccc3)cc12 [SB-517389],%Inh,FGFR4,14%
same,%Inh,FGR,29%
same,%Inh,FLT1,12%
same,%Inh,FLT3-autoinhibited,1%
same,%Inh,FLT3,0%
same,%Inh,FLT4,0%
same,%Inh,FRK,6%
same,%Inh,FYN,28%
same,%Inh,GAK,10%
same,%Inh,"GCN2(Kin.Dom.2,S808G)",10%
same,%Inh,GRK1,0%
same,%Inh,GRK2,0%
same,%Inh,GRK3,0%
same,%Inh,GRK4,0%
same,%Inh,GRK7,0%
same,%Inh,GSK3A,71%
same,%Inh,GSK3B; 1 µM,19%
same,%Inh,HASPIN,0%
same,%Inh,HCK,0%
same,%Inh,HIPK1,56%
Cl.c1ccc(Cn2ncc3cc(Nc4ncnc5ccccc45)ccc32)cc1 [GW273749],%Inh,FGFR4,5%
same,%Inh,FGR,31%
same,%Inh,FLT1,17%
same,%Inh,FLT3-autoinhibited,7%
same,%Inh,FLT3,0%
same,%Inh,FLT4,8%
same,%Inh,FRK,0%
same,%Inh,FYN,36%
same,%Inh,GAK,23%
same,%Inh,"GCN2(Kin.Dom.2,S808G)",0%
same,%Inh,GRK1,0%
same,%Inh,GRK2,0%
same,%Inh,GRK3,0%
same,%Inh,GRK4,0%
same,%Inh,GRK7,0%
same,%Inh,GSK3A,10%
same,%Inh,GSK3B; [1],14%
same,%Inh,HASPIN,8%
same,%Inh,HCK,0%
same,%Inh,HIPK1,0%
N#Cc1ccc(Oc2ccc(Nc3ncnc4cc[nH]c34)cc2Cl)cc1,%Inh,FGFR4,27%
same,%Inh,FGR,22%
same,%Inh,FLT1,8%
same,%Inh,FLT3-autoinhibited,15%
same,%Inh,FLT3,10%
same,%Inh,FLT4,0%
same,%Inh,FRK,23%
same,%Inh,FYN,20%
same,%Inh,GAK,17%
same,%Inh,"GCN2(Kin.Dom.2,S808G)",10%
same,%Inh,GRK1,27%
same,%Inh,GRK2,0%
same,%Inh,GRK3,7%
same,%Inh,GRK4,12%
same,%Inh,GRK7,14%
same,%Inh,GSK3A,19%
same,%Inh,GSK3B; [1],0%
same,%Inh,HASPIN,0%
same,%Inh,HCK,21%
same,%Inh,HIPK1,32%
Fc1cccc(COc2ccc(Nc3ncnc4cc[nH]c34)cc2Cl)c1,%Inh,FGFR4,11%
same,%Inh,FGR,18%
same,%Inh,FLT1,6%
same,%Inh,FLT3-autoinhibited,16%
same,%Inh,FLT3,0%
same,%Inh,FLT4,0%
same,%Inh,FRK,21%
same,%Inh,FYN,13%
same,%Inh,GAK,14%
same,%Inh,"GCN2(Kin.Dom.2,S808G)",0%
same,%Inh,GRK1,22%
same,%Inh,GRK2,20%
same,%Inh,GRK3,3%
same,%Inh,GRK4,35%
same,%Inh,GRK7,23%
same,%Inh,GSK3A,12%
same,%Inh,GSK3B; [1],8%
same,%Inh,HASPIN,0%
same,%Inh,HCK,24%
same,%Inh,HIPK1,27%
FC(F)(F)c1cc(Nc2nccc(-c3c(-c4ccc(Cl)cc4)nn4ncccc34)n2)ccc1Cl [GW829351],%Inh,FGFR4,0%
same,%Inh,FGR,0%
same,%Inh,FLT1,0%
same,%Inh,FLT3-autoinhibited,0%
same,%Inh,FLT3,0%
same,%Inh,FLT4,0%
same,%Inh,FRK,0%
same,%Inh,FYN,0%
same,%Inh,GAK,0%
same,%Inh,"GCN2(Kin.Dom.2,S808G)",0%
same,%Inh,GRK1,0%
same,%Inh,GRK2,0%
same,%Inh,GRK3,0%
same,%Inh,GRK4,10%
same,%Inh,GRK7,0%
same,%Inh,GSK3A,26%
same,%Inh,GSK3B; [1],0%
same,%Inh,HASPIN,0%
same,%Inh,HCK,0%
same,%Inh,HIPK1,3%
CCCc1ccc(S(=O)(=O)NC2CCN(c3ccnc(Nc4ccc(OC)cc4)n3)C2)cc1 (stereo not drawn) [GSK1379737],%Inh,FGFR4,8%
same,%Inh,FGR,12%
same,%Inh,FLT1,3%
same,%Inh,FLT3-autoinhibited,0%
same,%Inh,FLT3,26%
same,%Inh,FLT4,9%
same,%Inh,FRK,0%
same,%Inh,FYN,7%
same,%Inh,GAK,0%
same,%Inh,"GCN2(Kin.Dom.2,S808G)",33%
same,%Inh,GRK1,0%
same,%Inh,GRK2,0%
same,%Inh,GRK3,67%
same,%Inh,GRK4,0%
same,%Inh,GRK7,0%
same,%Inh,GSK3A,7%
same,%Inh,GSK3B; [1],8%
same,%Inh,HASPIN,14%
same,%Inh,HCK,0%
same,%Inh,HIPK1,0%
